C_diff_growth = C. difficile growth inhibitors, primary screen, HTS. Clostridium difficile clinical isolate growth, OD600, 24 h; hits give low values. growth activity, negative = inhibition, % at 16 µg/mL (by protocol). actives 0.25% (n = 86,000);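 active = mean growth activity at or below -80% and every replicate also at or below -80%; inconclusive = mean at or below -80% but some replicate above -80%; inactive = mean growth activity above -80%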;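 note: 0% = DMSO wells and -100% = levofloxacin 16 µg/mL wells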
T_cruzi_growth-1 = T. cruzi intracellular proliferation inhibitors, primary screen, cell-based, beta-gal Tulahuen parasites, NIH3T3 host, luminescence; actives 5.9% (n = 77,000); AID 624255, 2012; inhibition, % at 8.34 µM; T. cruzi beta-gal in NIH3T3, GalScreen luminescence, 90 h;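 active = mean inhibition above about 93%, with at least 55% of replicates each passing it, limit read from the data, passing the limit was not always enough; inconclusive = only one of those two conditions holds; inactive = neither condition holds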
Pf_Dd2_growth = P. falciparum Dd2 growth inhibitors, primary screen, SYBR Green fluorescence, single dose replicates | activity change, % at 10 µM | AID 1159554, 2015 | 72 h; hits give low values | actives 2.3% (n = 94,000); in the data active = activity change below about -80%; inconclusive = no clear call, values can overlap the other calls
T_cruzi_growth-2 = T. cruzi intracellular proliferation inhibitors, confirmation, cell-based, NIH3T3 host, beta-gal parasite, luminescence, cherry-pick; shares compounds with T_cruzi_growth-1; T. cruzi beta-gal in NIH3T3, GalScreen luminescence, 90 h; inhibition, % at 8.35 µM; actives 72% (n = 5,600); AID 651739, 2012;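 active = mean replicate inhibition above about 95% and at least 55% of replicates individually reaching it, limit read from the data; inconclusive = only one of the two criteria is met; inactive = neither criterion is met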
T_cruzi_growth-3 = inhibitors of intracellular T. cruzi replication, confirmation, NIH3T3 host cells, beta-gal parasites, cherry-pick, set 2; shares compounds with T_cruzi_growth-1; T. cruzi beta-gal in NIH3T3, GalScreen luminescence, 90 h; inhibition, % at 2.09 µM; actives 21% (n = 5,600); AID 651740, 2012;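 active = mean inhibition above about 95%, with at least 55% of replicates also reaching it, limit read from the data; inconclusive = meets just one of the two conditions; inactive = meets neither condition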;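 note: plate controls were neutral control median for no effect and positive control median for full effect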
3T3_cytotox = cytotoxicity in mouse NIH/3T3 fibroblasts, confirmation, cytotoxicity control for T. cruzi proliferation inhibitor project, cell-based, cherry-pick, single point. NIH/3T3 viability, CellTiter-Glo ATP luminescence, 90 h. actives 14% (n = 5,600). shares compounds with T_cruzi_growth-1. cytotoxicity (signal decrease), % at 8.35 µM. AID 651742, 2012;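 active = mean signal decrease across replicates above about 35% based on untreated-well scatter, with enough replicates individually passing, limit read from the data; inconclusive = no rule stated though some were filed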;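 note: 0% = median of neutral control wells and 100% = median of positive control wells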
NIH3T3_tox_2 = NIH/3T3 fibroblast cytotoxicity, confirmation, cytotoxicity control, cell-based, cherry-pick, single point, set 2; shares compounds with T_cruzi_growth-1; NIH/3T3 viability, CellTiter-Glo ATP luminescence, 90 h; inhibition, % at 24.9 µM; actives 56% (n = 5,600); AID 651744, 2012;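 active = mean loss of cell viability signal at or above a set limit, and enough replicates individually reaching it; inconclusive = meets only the mean limit or only the replicate share; inactive = meets neither condition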;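 note: 0% = median of neutral control wells and 100% = median of positive control wells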
* hit, by the source's call; ? = inconclusive; · = no result given. In the library only some 6.7% were active in any assay of this set; here they are far more common.

SMILES C_diff_growth T_cruzi_growth-1 Pf_Dd2_growth T_cruzi_growth-2 T_cruzi_growth-3 3T3_cytotox NIH3T3_tox_2
COc1cccc(S(=O)(=O)N2CCCCN3[C@H](CO)[C@H](c4ccc(-c5cncnc5)cc4)[C@H]3C2)c1 7 82 9 · · · ·
C[C@H](CO)N1C[C@H](C)[C@@H](CN(C)Cc2ccc(Cl)c(Cl)c2)Oc2ccc(N(C)C)cc2CC1=O 8 108* -3 107* 94 10 103*
C[C@H](CO)N1C[C@H](C)[C@@H](CN(C)C(=O)Cc2cccnc2)Oc2ncc(/C=C/c3ccccc3)cc2C1=O · · 0 · · · ·
Cc1noc(C)c1S(=O)(=O)N(C)C[C@@H]1Oc2ccc(NC(=O)NC3CCCCC3)cc2CC(=O)N([C@@H](C)CO)C[C@H]1C -8 16 3 · · · ·
O=C(CN1CCOCC1)N[C@H]1CC[C@@H](CCNC(=O)C2CCC2)O[C@@H]1CO · 24 -13 · · · ·
C[C@H]1CN([C@@H](C)CO)C(=O)Cc2cc(NS(=O)(=O)c3ccc(Cl)cc3)ccc2O[C@@H]1CN(C)Cc1ccccc1 -1 102* -26 104* 50 -15 83*
C[C@@H]1CN([C@H](C)CO)S(=O)(=O)c2ccc(-c3ccccc3)cc2O[C@H]1CN(C)Cc1cccc(F)c1 40 118* -55 101* 104* 117* 103*
Cc1ccc(-c2ccc3c(c2)O[C@@H](CN(C)Cc2ccccn2)[C@H](C)CN([C@@H](C)CO)S3(=O)=O)cc1 2 119* -62 98* 82 64* 103*
CC(C)C#Cc1ccc([C@@H]2[C@@H](C#N)N(C(=O)C3CCC3)[C@H]2CO)cc1 -15 ? -6 101* 77 20 33*
CN1CCN(C(=O)C[C@H]2C[C@H]3c4cc(NS(=O)(=O)c5ccc(F)cc5)ccc4O[C@H]3[C@H](CO)O2)CC1 -4 -94 -1 · · · ·
Cc1ccc(-c2ccc3c(c2)O[C@H](CN(C)Cc2cccnc2)[C@@H](C)CN([C@H](C)CO)S3(=O)=O)cc1 3 119* ? 99* 112* 80* 92*
C[C@@H]1CN([C@@H](C)CO)C(=O)Cc2cc(NS(=O)(=O)c3ccc(F)cc3)ccc2O[C@@H]1CN(C)C(=O)NC1CCCCC1 2 -2 22 · · · ·
CCCC#Cc1cnc2c(c1)C(=O)N([C@H](C)CO)C[C@@H](C)[C@@H](CN(C)C(=O)Nc1cc(F)ccc1F)O2 4 14 -54 · · · ·
C[C@@H]1CCCCO[C@H](CN(C)Cc2ccc(C(F)(F)F)cc2)[C@@H](C)CN([C@H](C)CO)C(=O)c2cc(N(C)C)ccc2O1 15 ? -31 112* 16 25 ?
C[C@@H]1CCCCO[C@@H](CN(C)S(=O)(=O)c2cccs2)[C@H](C)CN([C@@H](C)CO)C(=O)c2cc(NC(=O)Nc3ccc(C(F)(F)F)cc3)ccc2O1 -3 100* -52 105* 114* 5 -8
Cc1ccccc1-c1ccc([C@H]2[C@@H](CO)N3CCCCN(C(=O)Nc4ccc(F)cc4)C[C@@H]23)cc1 0 104* 12 107* 94 1 56*
CCC(=O)N1C[C@@H](C)[C@@H](OC)CN(C)C(=O)c2cc(NC(=O)c3ccccc3)ccc2OC[C@@H]1C · -17 -37 · · · ·
C[C@H]1CCCCO[C@@H](CN(C)Cc2ccncc2)[C@@H](C)CN([C@@H](C)CO)C(=O)c2cc(NS(=O)(=O)c3cccs3)ccc2O1 0 32 -41 · · · ·
O=S(=O)(Cc1ccccc1)N1CCCCN2[C@H](CO)[C@@H](c3ccc(C#Cc4ccccc4)cc3)[C@@H]2C1 17 92 -29 · · · ·
C[C@@H]1CN([C@@H](C)CO)C(=O)c2cc(NC(=O)Nc3ccc(F)cc3)ccc2O[C@@H](C)CCCCO[C@H]1CN(C)CC1CCCCC1 7 115* -78 92 78 9 104*
COc1cccc(S(=O)(=O)N2CCCCN3[C@H](CO)[C@H](c4ccc(-c5cncnc5)cc4)[C@@H]3C2)c1 8 36 33 · · · ·
C[C@@H](NC(=O)C[C@@H]1CC[C@H]2[C@@H](COC[C@H](O)CN2C)O1)c1ccccc1 -4 -60 17 · · · ·
C[C@H]1CN([C@@H](C)CO)C(=O)c2cc(NC(=O)CCC(F)(F)F)ccc2O[C@H]1CN(C)Cc1ccc(C(=O)Nc2ccccc2N)cc1 · 83 -54 · · · ·
O=C(C[C@H]1C[C@H]2c3cc(NS(=O)(=O)c4ccc(F)cc4)ccc3O[C@H]2[C@@H](CO)O1)NCC(F)(F)F 2 -9 4 · · · ·
CCS(=O)(=O)N1CCC2(CC1)CN(C(=O)Nc1c(C)noc1C)[C@@H](CO)c1[nH]c3cc(OC)ccc3c12 -1 · -29 · · · ·
SMILES C_diff_growth T_cruzi_growth-1 Pf_Dd2_growth T_cruzi_growth-2 T_cruzi_growth-3 3T3_cytotox NIH3T3_tox_2
COCC(=O)N(C)C[C@H]1Oc2ncc(C#Cc3cccnc3)cc2C(=O)N([C@H](C)CO)C[C@H]1C 3 43 -18 · · · ·
CCNC(=O)C[C@H]1CC[C@@H]2[C@H](COC[C@H](O)CN2S(=O)(=O)c2ccccc2F)O1 · 3 -9 · · · ·
C[C@@H]1CCCCO[C@@H](CN(C)S(=O)(=O)c2ccc(F)cc2)[C@H](C)CN([C@@H](C)CO)C(=O)c2cc(NC(=O)Nc3cccc4ccccc34)ccc2O1 -4 88 -42 · · · ·
N#C[C@@H]1[C@@H](c2ccc(C#Cc3ccccc3F)cc2)[C@H](CO)N1C(=O)C1CCCC1 47 · -43 · · · ·
O=S(=O)(Cc1ccccc1)N1CCCCN2[C@@H](CO)[C@H](c3ccc(C#Cc4ccccc4)cc3)[C@@H]2C1 6 117* -80 100* 82 51* 106*
CO[C@@H]1CN(C)C(=O)c2ccc(NC(=O)c3cnccn3)cc2OC[C@H](C)N(CC2CC2)C[C@@H]1C 1 · 33 · · · ·
CC(C)NC[C@H]1[C@@H](c2ccc(C3=CCCCC3)cc2)[C@@H](CO)N1C(=O)NC(C)C 51 ? -34 102* 56 39* 104*
C[C@@H]1CN([C@H](C)CO)C(=O)c2cc(NC(=O)NC3CCCCC3)ccc2O[C@@H](C)CCCCO[C@H]1CN(C)C(=O)Nc1ccc2c(c1)OCO2 -7 23 -70 · · · ·
CN(C)CC(=O)N1[C@@H]2Cn3c(cccc3=O)[C@H]1[C@@H](C(=O)NCc1ccccc1)[C@@H]2CO -1 60 · · · · ·
